Reference: PubChem BioAssay (NCATS)
Inconclusive results are not listed. A call without a number means that no potency is given here. Active and inactive are the calls of the source. Unless noted, calls come from the whole dose curve; as a rule, active = well fitted curve in the direction sought with a large enough effect; inconclusive = small, poorly fitted or top-dose-only effect, or another doubt; inactive = no such curve, though single readings can be large; an effect the other way counts as inactive or inconclusive.

Experiments:
[1] = Primary redox qHTS assay for identification of artifact compounds. (AID 1845223)
Procedure, shortened: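 Redox-cycling detection via DTT (250 uM final) oxidation coupled to Amplex Red (25 uM)/HRP (250 mU/mL) in HBSS. 15 min preincubation plus 30 min after DTT, room temperature. Ex/Em 525/598 nm; 4-parameter Hill fit against DMSO and 10 uM DA3003.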

[2] = qHTS to identify inhibitors of the type 1 interferon - major histocompatibility complex class I in skeletal muscle: primary screen against the NCATS Mechanism Interrogation Plate v5.0 (MIPE) Libary (AID 1347411); note: nearly all actives have a fitted effect of over 65% in size; note: potency is the fitted concentration of half-maximal effect
Procedure, shortened: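 Luminescence from CRISPR HiBit-tagged endogenous HLA-B in human myoblasts reported MHC class I level after 24 h of IFN-beta (4 ng/ml) plus compound. Compounds ran as 11-point 1:3 series, top 46 uM final.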

[3] = target: Cytochrome P450 2D6 (Homo sapiens) (UniProt P10635); experiment: Cytochrome P450 family 2 subfamily D member 6 (CYP2D6) small molecule antagonists: luciferase biochemical (cell-free) qHTS assay (AID 1645840; active = well fitted curve in the direction sought with a large enough effect in the repeat runs; an effect the other way counts as inactive or inconclusive; note: nearly all actives have a fitted effect of over 55% in size; note: potency is the fitted concentration of half-maximal effect)
Procedure, shortened: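 P450-Glo CYP2D6 system: proluciferin substrate converted by enzyme to luciferin, read by luminescence proportional to activity. Enzyme-substrate mix with compound 10 min at room temperature, then NADPH regeneration 1 h before detection reagent.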

[4] = target: Cytochrome P450 2C9 (Homo sapiens) (UniProt P11712); experiment: Cytochrome P450 family 2 subfamily C member 9 (CYP2C9) small molecule antagonists: luciferase biochemical (cell-free) qHTS assay (AID 1645842; active = well fitted curve in the direction sought with a large enough effect in the repeat runs; an effect the other way counts as inactive or inconclusive; note: nearly all actives have a fitted effect of over 55% in size; note: potency is the fitted concentration of half-maximal effect)
Procedure, shortened: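 P450-Glo CYP2C9 system: proluciferin substrate with enzyme in mix containing 0.4% BSA, 10 min at room temperature, then NADPH regeneration solution added and incubated 1 h at 37C. Detection reagent stopped reaction; luminescence read after 20 min as RLU.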

[5] = Primary fluorescence-based thiol-reactive (MSTI) qHTS assay for identification of artifact compounds. (AID 1845221);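 note: thiol-reactive compounds lower the probe fluorescence signal; nearly all actives have a fitted effect of over 65% in size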
Procedure, shortened: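 Probe: MSTI 4 uM, PBS pH 7.4, 2% DMSO. Incubation 1 h, RT, light-protected. Readout fluorescence 525/598 nm.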

NIH3T3 = experiment: Cytotoxic Profiling of Annotated Libraries Using Quantitative High-Throughput Screening (AID 1296008); conditions: Five cell lines viability, CellTiter-Glo ATP luminescence, 48-72 h; max response: stronger effect = lower value; note: nearly all actives have a fitted effect of over 60% in size; note: potency is the fitted concentration of half-maximal effect
Procedure, shortened: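 Compounds were pin-transferred onto cells and incubated 48 or 72 hr at 37 degree Celsius, 95% humidity. CellTiter-Glo was added, plates sat 10 min at room temperature, then ATP-coupled luminescence was imaged as the viability read-out.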

[6] = qHTS assay to identify inhibitors of the type 1 interferon - major histocompatibility complex class I in skeletal muscle: Counter screen cell viability and HiBit confirmation (AID 1347412); conditions: iHSKM muscle cells + IFN-b, HiBiT or CellTiter-Glo, 24 h; HiBiT; at 45.9 µM (top of the series); note: nearly all actives have a fitted effect of over 60% in size
Procedure, shortened: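 After 24 h with human IFN-beta (4 ng/ml) and compound titrations (top 46 uM final, 1:3, 12 points), HLA-B HiBit myoblasts were lysed for either Nano-Glo HiBiT luminescence or CellTiter Glo viability on paired plates.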

[7] = P-glycoprotein substrates identified in KB-8-5-11 adenocarcinoma cell line, qHTS therapeutic library screen (AID 1346987); note: potency is the fitted concentration of half-maximal effect; nearly all actives have a fitted effect of over 65% in size
Procedure, shortened: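 Compounds are pinned in dose-response onto KB-8-5-11 cells (500 cells/well, colchicine-free medium) and left 72 h at 37 degree C. CellTiter-Glo luminescence then yields AC50 values.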

CAOV3 = experiment: Primary qHTS to identify gynecologic anti-cancer compounds using libraries of approved drugs and bioactive compounds (AID 1345084); conditions: Gynecologic cancer cell panel viability, ATPlite luminescence, 48 h; series mostly up to 57.5 µM; note: nearly all actives have a fitted effect of over 55% in size; note: potency is the fitted concentration of half-maximal effect
Procedure, shortened: (§1)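 Cell viability after 48 h drug treatment, ATPlite luminescence readout; five doses.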

PA-1 = experiment: as above; conditions: Gynecologic cancer cell panel viability, ATPlite luminescence, 48 h; series mostly up to 57.5 µM
Procedure, shortened: as §1

SKOV3 = experiment: as above; conditions: Gynecologic cancer cell panel viability, ATPlite luminescence, 48 h; series mostly up to 57.5 µM
Procedure, shortened: as §1

[8] = target: Catechol O-methyltransferase (Homo sapiens) (UniProt P21964); experiment: Confirmatory Screen for Target Class Profiling of Small Molecule Inhibitors of Methyltransferases (AID 1745852); conditions: MTase-Glo luminescence, SAH detection, recombinant enzyme; measured here: COMT max response; stronger effect = lower value
[9] = target: Guanidinoacetate N-methyltransferase (Homo sapiens) (UniProt Q14353); experiment: as above; conditions: activity change, negative = inhibition: at 57.3 µM (top of the series) unless noted
[10] = target: Nicotinamide N-methyltransferase (Homo sapiens) (UniProt P40261); experiment: as above; conditions: MTase-Glo luminescence, SAH detection, recombinant enzyme; measured here: NNMT max response; stronger effect = lower value
[11] = target: Phenylethanolamine N-methyltransferase (Homo sapiens) (UniProt P11086); experiment: as above; conditions: MTase-Glo luminescence, SAH detection, recombinant enzyme; measured here: PNMT max response; stronger effect = lower value
[12] = tested on: Zika virus NS2B-NS3 protease (linked construct); experiment: Confirmatory screen NINDS AMC qHTS for Zika virus inhibitors (AID 1347152); note: potency is the fitted concentration of half-maximal effect; nearly all actives have a fitted effect of over 70% in size
Procedure, shortened: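 IC50s from 4-parameter Hill fits of percent inhibition, based on AMC fluorescence gain (340/450 nm) over 15 min with 10 microM Bz-Nle-KRR-AMC. Enzyme: 1 nM linked NS2B-NS3 in Tris-HCl pH 8.0; 15-min compound preincubation.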

[13] = Tertiary RLuc qRT-PCR qHTS assay for Zika virus inhibitors (AID 1347169); note: top concentration of the series differs between compounds; nearly all actives have a fitted effect of over 55% in size
Procedure, shortened: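 Orthogonal cell-based readout: luminescence measured 1-1.5 hrs after adding live-cell Renilla substrate to Vero cells that had been infected with ZIKV-RLuc (MOI 1-2) post-compound, incubated 48-72 hrs at 37 degrees C.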

Sequence of Cytochrome P450 2C9 (Homo sapiens) (P11712 whole entry, looked up): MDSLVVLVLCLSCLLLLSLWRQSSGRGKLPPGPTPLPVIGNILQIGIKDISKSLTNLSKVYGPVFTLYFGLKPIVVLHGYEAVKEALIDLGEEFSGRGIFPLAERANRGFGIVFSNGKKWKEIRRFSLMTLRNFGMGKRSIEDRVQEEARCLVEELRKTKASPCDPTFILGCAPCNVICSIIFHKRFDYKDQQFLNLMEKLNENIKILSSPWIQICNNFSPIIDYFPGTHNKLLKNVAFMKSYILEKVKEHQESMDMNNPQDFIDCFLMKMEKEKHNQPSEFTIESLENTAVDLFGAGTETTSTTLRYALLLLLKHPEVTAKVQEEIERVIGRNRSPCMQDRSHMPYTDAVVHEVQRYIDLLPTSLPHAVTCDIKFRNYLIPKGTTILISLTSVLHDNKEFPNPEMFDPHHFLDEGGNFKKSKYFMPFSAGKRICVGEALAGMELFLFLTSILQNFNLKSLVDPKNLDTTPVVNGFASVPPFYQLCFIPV
Sequence of Cytochrome P450 2D6 (Homo sapiens) (P10635 whole entry, looked up): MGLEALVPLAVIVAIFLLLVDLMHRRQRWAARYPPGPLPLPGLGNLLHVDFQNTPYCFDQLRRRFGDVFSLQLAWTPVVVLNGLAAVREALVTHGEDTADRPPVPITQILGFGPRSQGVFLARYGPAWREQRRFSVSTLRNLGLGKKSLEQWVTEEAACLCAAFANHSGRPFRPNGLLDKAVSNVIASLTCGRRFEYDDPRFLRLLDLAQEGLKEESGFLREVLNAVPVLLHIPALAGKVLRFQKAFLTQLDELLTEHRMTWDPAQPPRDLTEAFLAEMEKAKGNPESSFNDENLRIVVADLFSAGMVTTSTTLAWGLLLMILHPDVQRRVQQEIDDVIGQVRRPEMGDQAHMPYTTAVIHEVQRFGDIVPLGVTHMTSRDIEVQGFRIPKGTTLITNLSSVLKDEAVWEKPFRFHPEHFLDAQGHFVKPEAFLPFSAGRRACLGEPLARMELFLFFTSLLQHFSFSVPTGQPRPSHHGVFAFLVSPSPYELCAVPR
Sequence of Nicotinamide N-methyltransferase (Homo sapiens) (P40261 whole entry, looked up): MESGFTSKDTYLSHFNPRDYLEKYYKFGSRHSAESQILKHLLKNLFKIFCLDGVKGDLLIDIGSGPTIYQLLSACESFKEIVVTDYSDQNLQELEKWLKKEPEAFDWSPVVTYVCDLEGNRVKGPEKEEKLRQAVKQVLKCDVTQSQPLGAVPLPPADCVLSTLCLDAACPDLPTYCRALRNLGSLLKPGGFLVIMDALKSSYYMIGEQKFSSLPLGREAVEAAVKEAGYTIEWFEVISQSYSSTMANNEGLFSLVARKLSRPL
Sequence of Catechol O-methyltransferase (Homo sapiens) (P21964 whole entry, looked up): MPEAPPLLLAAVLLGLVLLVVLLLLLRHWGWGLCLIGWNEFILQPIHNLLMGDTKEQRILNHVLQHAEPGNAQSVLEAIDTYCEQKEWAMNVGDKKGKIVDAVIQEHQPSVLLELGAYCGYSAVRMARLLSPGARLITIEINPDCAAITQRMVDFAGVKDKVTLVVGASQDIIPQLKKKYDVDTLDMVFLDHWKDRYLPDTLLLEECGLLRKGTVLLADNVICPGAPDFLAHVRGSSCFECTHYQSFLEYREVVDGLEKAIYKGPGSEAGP
Sequence of Phenylethanolamine N-methyltransferase (Homo sapiens) (P11086 whole entry, looked up): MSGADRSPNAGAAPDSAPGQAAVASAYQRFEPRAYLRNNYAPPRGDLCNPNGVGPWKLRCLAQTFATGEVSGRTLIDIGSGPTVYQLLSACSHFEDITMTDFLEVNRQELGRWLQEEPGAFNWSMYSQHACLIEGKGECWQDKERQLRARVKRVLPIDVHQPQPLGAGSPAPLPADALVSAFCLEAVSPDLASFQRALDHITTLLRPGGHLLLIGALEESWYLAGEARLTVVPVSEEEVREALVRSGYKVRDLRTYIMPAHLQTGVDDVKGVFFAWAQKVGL

CC1CCCC(SCC(O)C(=O)O)CC(=O)c2c(O)cc(O)cc2CC(=O)O1 (centres undefined)
Potency [1]: inactive

CNCc1ccc(C)c(NC(=O)c2ccc(Nc3nc(-c4ccccc4)c4ccccc4n3)cc2)c1
Potency [2]: 33 µM (active) | Potency [3]: 12 µM (active) | Potency [4]: inactive | Potency [5]: inactive | Potency [1]: inactive | Potency (NIH3T3): 18.4 µM (active) | activity change, negative = inhibition [6]: -20% (inactive)

Cc1cc2nc(NCCCO)n(CC(=O)c3cc(C(C)(C)C)c(O)c(C(C)(C)C)c3)c2cc1C
Potency [7]: 18.4 µM (active) | Potency [4]: 13.5 µM (active) | Potency (CAOV3): inactive | Potency (PA-1): inactive

CCS(=O)(=O)N(Cc1cccnc1)c1cccc(-c2ccc(C#N)cc2)c1
Potency [7]: 23.1 µM (active) | Potency [4]: 9.52 µM (active) | Potency [1]: inactive | max response (NIH3T3): -19.5% (inactive) | Potency (CAOV3): inactive | Potency (PA-1): inactive

Cc1nc(C)c2c(n1)N(Cc1ccc(-c3ccccc3-c3nn[nH]n3)cc1)C(=O)CC2
Potency [3]: inactive | Potency [5]: inactive | Potency (CAOV3): inactive | Potency (PA-1): inactive | Potency (SKOV3): inactive

CC1OC2O[C@H]3[C@@H](OCC(O)[C@H]3O)OC(=O)C34CCC(C)(C)CC3C3=CCC5C6(C)CC(O)C(OC7OC(CO)C(O)C(O)C7O[C@@H]7OC[C@H](OC(=O)CC(C)(O)CC(=O)OC1C(OC1OCC(O)C(O)C1O)C2O)[C@@H](O)[C@H]7O)C(C)(CO)C6CCC5(C)C3(C)CC4 (some centres undefined)
Potency [5]: inactive | max response (NIH3T3): -22% (inactive)

Cc1nc2ccc(C(=O)N3CCC4(CC3)CC(=O)c3c(cnn3C(C)C)C4)cc2[nH]1
Potency [2]: inactive

CNCCN(C)Cc1cn[nH]c1-c1ccc(OC2CC(OCCC3CCOCC3)C2)cc1 (centres undefined)
Potency [2]: inactive | activity [8]: 0.741% | activity change, negative = inhibition [9]: 7.78% | activity [10]: -3.1% | activity [11]: -1.61% | max response (NIH3T3): -20% (inactive)

CC(=O)N1CCN([C@H]2CCN(C(=O)N(C)[C@H](C)c3cc(C(F)(F)F)cc(C(F)(F)F)c3)[C@@H](c3ccc(F)cc3C)C2)CC1
Potency [3]: 26.8 µM (active) | Potency [5]: inactive | Potency (CAOV3): inactive | Potency (PA-1): inactive | Potency (SKOV3): inactive

C=C1[C@@H](C2=CC(=O)OC2)CC[C@@]2(O)[C@@H]1CC1[C@H]2CC[C@@H]2C[C@@H](O[C@H]3O[C@@H](C)[C@@H](O[C@@H]4O[C@H](CO[C@@H]5O[C@H](CO)[C@@H](O)[C@H](O)[C@H]5O)[C@@H](O)[C@H](O)[C@H]4O)[C@H](OC)[C@H]3O)CC[C@]12C (some centres undefined)
Potency [7]: 3.48 µM (active) | outcome (NIH3T3): inactive

CO[C@@H]1[C@@H](O[C@H]2O[C@@H](C)[C@H](O[C@@H]3C[C@](C)(O)[C@H](O)[C@@H](C)O3)[C@@H](N(C)C)[C@@H]2O)[C@@H](CC=O)C[C@@H](C)[C@@H](O[C@H]2CC[C@H](N(C)C)[C@H](C)O2)/C=C/C=C/C[C@@H](C)OC(=O)C[C@H]1O
Potency [5]: inactive | Potency (CAOV3): inactive | Potency (PA-1): inactive | Potency (SKOV3): inactive

CS(=O)(=O)c1ccc(-c2cn3ccccc3n2)cc1
Potency [12]: 21.5 µM (active) | Potency [13]: inactive | Potency [3]: 5.49 µM (active) | Potency [4]: 13.8 µM (active) | Potency (PA-1): 17.8 µM (active) | Potency (SKOV3): 8.91 µM (active)

COc1cc(N2CCN(C(C)=O)CC2)ccc1Nc1ncc(Cl)c(Nc2ccc(N3CCN(C(C)=O)CC3)cc2OC)n1
Potency [7]: 20.6 µM (active) | Potency [4]: 5.35 µM (active) | Potency [1]: inactive | Potency (NIH3T3): 4.11 µM (active)

CC1(C)SC2C(NC(=O)[C@H](C(=O)O)c3ccsc3)C(=O)N2C1C(=O)O (some centres undefined)
Potency [5]: inactive | Potency [1]: inactive | Potency (CAOV3): inactive | Potency (PA-1): inactive

CN[C@@H]1[C@@H](O)[C@@H](O[C@@H]2[C@@H](O)[C@H](O[C@H]3O[C@@H]([C@@H](C)NC)CC[C@H]3N)[C@@H](N)C[C@H]2N)OC[C@]1(C)O
Potency [1]: inactive | Potency (CAOV3): inactive | Potency (PA-1): inactive | Potency (SKOV3): inactive

CCCCc1nc(Cl)c(CO)n1Cc1ccc(-c2ccccc2-c2nnn[nH]2)cc1
Potency [5]: inactive | Potency [1]: inactive | Potency (CAOV3): inactive | Potency (PA-1): inactive | Potency (SKOV3): inactive

CCNC(=O)[C@@H]1CCCN1C(=O)[C@H](CCCN=C(N)N)NC(=O)[C@H](CC(C)C)NC(=O)[C@@H](CC(C)C)NC(=O)[C@H](Cc1ccc(O)cc1)NC(=O)[C@H](CO)NC(=O)[C@H](Cc1c[nH]c2ccccc12)NC(=O)[C@H](Cc1cnc[nH]1)NC(=O)[C@@H]1CCC(=O)N1
Potency [5]: inactive | Potency (CAOV3): inactive | Potency (PA-1): inactive | Potency (SKOV3): inactive

Cc1cc(CS(=O)(=O)c2ccccc2)cc(OCc2ccc(CN3CCC[C@@H]3CO)cc2)c1
Potency [2]: inactive | Potency [5]: inactive | Potency [1]: inactive | Potency (NIH3T3): 20.6 µM (active)
